Rows were chosen to be rich in hits. Some 0.93% of all compounds tested hit in one or more screens of this group.
CIT2-GFP yeast: modulators of TOR pathway CIT2-GFP in S. cerevisiae; S. cerevisiae CIT2-GFP strain, flow cytometry, 3 h; 100 means same as DMSO wells; GFP response vs DMSO, % at 10 µM; 320,000 tested, 0.065% active; AID 2029;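 active means GFP response relative to DMSO above a set limit, near the screen mean plus 3 SD, cut at about 150% in these data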;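 further: ratio of well median GFP fluorescence to mean of DMSO wells on the plate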
LAP4 TOR yeast: modulators of TOR pathway LAP4-GFP in S. cerevisiae. S. cerevisiae LAP4-GFP multiplex, flow cytometry GFP, 3 h; median GFP as percent of DMSO wells. GFP response vs DMSO, % at 10 µM. 320,000 tested, 0.34% active;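 active means GFP response vs DMSO above a set limit, about the screen mean plus 3 SD, cut at about 150% in these data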
MEP2-GFP yeast: modulators of TOR pathway MEP2-GFP in S. cerevisiae; S. cerevisiae MEP2-GFP strain, flow cytometry GFP, 3 h; 100% = DMSO control level; GFP response vs DMSO, % at 10 µM; 330,000 tested, 0.51% active; AID 2016;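 active means GFP response versus DMSO above a set limit, roughly screen mean plus 3 SD, cut at about 180% in these data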;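 further: median GFP fluorescence of the barcode-gated MEP2-GFP cells per well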
AGP1-GFP MLPCN: yeast TOR pathway AGP1-GFP modulation. GFP response vs DMSO, % at 10 µM. S. cerevisiae AGP1-GFP multiplex flow cytometry, 3 h; GFP as percent of DMSO wells. 320,000 tested, 0.02% active. AID 2066;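 active means GFP response relative to DMSO above a set limit, near screen average plus 3 SD, cut at about 150% in these data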;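 further: median GFP channel fluorescence of the gated AGP1 strain per well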
RPL19A-GFP yeast: alters RPL19A-GFP fluorescence in TOR pathway yeast screen; S. cerevisiae RPL19A-GFP strain, flow cytometry, 3 h; stronger effect = lower value; percent response vs DMSO, % at 10 µM; 330,000 tested, 0.3% active; AID 2025;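 active means percent response vs DMSO below 50%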;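 further: median channel GFP fluorescence of the barcoded RPL19A-GFP strain; ratio of sample median GFP to plate DMSO average so 100% = DMSO; lower means less RPL19A-GFP as with rapamycin TOR inhibition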
LAP4 cherry2: yeast LAP4-GFP modulation, second cherry pick. GFP response vs DMSO, % at 10 µM. AID 2621. 590 tested, 20% active. S. cerevisiae LAP4-GFP strain, flow cytometry GFP, 3 h. shares compounds with LAP4 TOR yeast;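 active means GFP signal as percent of the solvent control above about 150%, meaning raised reporter expression, limit read from the data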;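 further: ratio of well median GFP fluorescence to plate DMSO mean so 100% = DMSO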
MEP2 cherry2: second confirmation of modulators of TOR reporter MEP2-GFP in yeast. shares compounds with LAP4 TOR yeast. S. cerevisiae MEP2-GFP strain, flow cytometry GFP, 3 h. GFP response vs DMSO, % at 10 µM. 590 tested, 10% active. AID 2622;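 active means GFP signal above 150% of the solvent control wells, that is a rise of more than half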;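 further: median channel GFP fluorescence of all gated yeast cells per well; ratio of median GFP to plate DMSO average so 100% = DMSO level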
RPL19A GFP CP2: yeast RPL19A-GFP TOR reporter modulation, second cherry pick | shares compounds with LAP4 TOR yeast | S. cerevisiae RPL19A-GFP strain, flow cytometry GFP, 3 h; stronger effect = lower value; 100% means same as DMSO wells | GFP response vs DMSO, % at 10 µM | 590 tested, 3% active;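 active means under 65% GFP response relative to DMSO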;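 further: median GFP channel fluorescence per well over the all cells gate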
CIT2 GFP CP2: reconfirmed modulator of CIT2-GFP TOR reporter in yeast | GFP response vs DMSO, % at 10 µM | 590 tested, 8% active | shares compounds with LAP4 TOR yeast | S. cerevisiae CIT2-GFP strain, flow cytometry GFP, 3 h; DMSO control wells read 100% | AID 2624;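 active means GFP response vs DMSO above about 150%, limit read from the data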;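 further: median green fluorescence per well over all gated yeast cells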
AGP1-GFP pick2: second confirmation of modulators of TOR reporter AGP1-GFP in yeast; shares compounds with LAP4 TOR yeast; S. cerevisiae AGP1-GFP strain, flow cytometry GFP, 3 h; percent response vs DMSO, % at 10 µM; 590 tested, under 10 active; AID 2643;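 active means over 150 percent of DMSO response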;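 further: median GFP channel fluorescence over all cells without mother daughter split; sample median GFP divided by mean DMSO control so 100% equals DMSO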
s288c autofluor: yeast s288c autofluorescence artifact, counter-screen; shares compounds with LAP4 TOR yeast; S. cerevisiae s288c, 520 nm autofluorescence, flow cytometry, 3 h; stronger effect = higher value; zero means same as solvent-only cells; fluorescence change (kMESF span) at 33 µM; 610 tested, under 10 active; AID 2757;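 active means fluorescence span over the dose series, or activity score, above about 33, limit read from the data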
Active calls of the source: *; . = no result given; + = active, no number.

SMILES	CIT2-GFP yeast	LAP4 TOR yeast	MEP2-GFP yeast	AGP1-GFP MLPCN	RPL19A-GFP yeast	LAP4 cherry2	MEP2 cherry2	RPL19A GFP CP2	CIT2 GFP CP2	AGP1-GFP pick2	s288c autofluor
c1ccc(-c2nnc(-c3ccccn3)nn2)nc1	92	97	99	93	97	.	.	.	.	.	.
O=C(C#Cc1ccccc1)c1cccc([N+](=O)[O-])c1	92	202*	95	99	77	.	.	.	.	.	0.31
Cc1ccc(C(CC(=O)O)NC(=O)c2ccc(S(=O)(=O)N3CC(C)OC(C)C3)cc2)cc1 (stereo unspecified)	110	114	196*	97	100	98	100	99	96	99	0
COc1ccccc1N=Cc1nc(-c2ccccc2)oc1OC(C)=O	78	108	95	91	94	.	.	.	.	.	-0.7
Cn1c(=O)c2c(ncn2CC(=O)OCC(=O)Nc2ccc(F)cc2F)n(C)c1=O	98	105	97	102	97	.	.	.	.	.	.
C[C@H]1CN=C(N(C)C)N1CC1CCC(C(C)(C)C)CC1 (stereo partly specified)	110	105	90	92	104	.	.	.	.	.	.
CN(C)c1ncc(S(=O)(=O)c2ccc(Cl)cc2)c(-c2ccccc2)n1	93	105	101	100	96	.	.	.	.	.	.
O=[N+]([O-])c1cc(CN2CCN(c3cccc(C(F)(F)F)c3)CC2)c2cccnc2c1O	114	214*	116	.	88	.	.	.	.	.	0.91
COc1ccccc1OCCCc1c(C)n[nH]c1C	100	190*	119	58	117	.	.	.	.	.	2
CC(C)N(Cc1ccccc1)C(=O)COC(=O)c1cnc(Cl)c(Cl)c1	106	108	110	114	104	.	.	.	.	.	.
COc1ccc(CCn2c(=N)c(C(=O)NCCN3CCOCC3)cc3c(=O)n4cccc(C)c4nc32)cc1OC	94	88	97	96	98	.	.	.	.	.	.
Cc1ccc(OCC(=O)OCC(=O)NC2CCCC2)cc1C	96	98	97	96	96	.	.	.	.	.	.
[O-][n+]1cccc2c(Br)cc(Br)c(O)c21	118	163*	100	108	101	.	.	.	.	.	1.1
CCCCCCCN1CCN=C1Nc1ccccc1	102	94	105	101	100	.	.	.	.	.	.
Cc1onc(-c2ccccc2)c1C(=O)NNC(=S)NC(=O)c1ccc(Cl)cc1Cl	106	100	105	104	105	.	.	.	.	.	.
CC12CCC(C(=O)N3CCCc4ccccc43)(CC1=O)C2(C)C (stereo unspecified)	92	106	104	100	99	.	.	.	.	.	.
Cc1ccc(/C=C2\SC(=S)N(CC3CCCO3)C2=O)o1 (stereo unspecified)	113	171*	108	108	102	.	.	.	.	.	0.31
Cc1nc(CS(=O)(=O)c2ccccn2)sc1C(=O)NNC(=O)c1ccc(Cl)cc1	94	97	100	102	98	.	.	.	.	.	.
CCC(=O)Nc1nnc(S(=O)(=O)N(CC)c2cc(C)cc(C)c2)s1	102	101	111	111	116	.	.	.	.	.	.
CCOC(=O)c1c(C)[nH]c(C)c1C(=O)COC(=O)/C=C/c1cccc(F)c1	231*	246*	309*	121	124	104	115	98	113	96	.
CC1=C/C(=N\OS(=O)(=O)c2ccccc2)C(C)=CC1=O	87	234*	107	97	87	.	.	.	.	.	15
O=C(Nc1ccc(NC(=O)c2cc3ccccc3o2)cc1)c1ccc2c(c1)OCCO2	106	99	99	104	101	.	.	.	.	.	0.1
CCN1C(=O)/C(=C\C(=O)c2cccs2)c2cc(Br)ccc21	78	196*	98	91	100	.	.	.	.	.	1.6
CC(NC(=O)COC(=O)c1cc(S(=O)(=O)N2CCOCC2)ccc1F)c1ccccc1 (stereo unspecified)	91	98	99	94	98	.	.	.	.	.	.
CCn1c(=O)c([N+](=O)[O-])c(Cl)c2ccccc21	90	104	95	76	62	118	133	72	81	77	.
SMILES	CIT2-GFP yeast	LAP4 TOR yeast	MEP2-GFP yeast	AGP1-GFP MLPCN	RPL19A-GFP yeast	LAP4 cherry2	MEP2 cherry2	RPL19A GFP CP2	CIT2 GFP CP2	AGP1-GFP pick2	s288c autofluor
COc1ccc([C@H]2CC(=O)C=C(c3ccc4ncccc4c3)C2)cc1	84	123	91	71	95	.	.	.	.	.	.
CC(=O)c1sc2nc(-c3cccs3)ccc2c1N	104	175*	122	65	81	96	97	100	106	96	.
CC1=NNC(=O)/C1=C\c1cn(-c2ccccc2)nc1-c1cccs1	94	263*	108	88	92	.	.	.	.	.	3
COc1cc(/C=C/C(=O)OCC(=O)NC2CC2)cc(S(=O)(=O)N2CCc3ccccc32)c1OC	118	103	102	100	102	.	.	.	.	.	.
N#CC1=C(N)Oc2cc(N)ccc2C1c1ccc(F)cc1F (stereo unspecified)	106	105	116	98	92	.	.	.	.	.	.
Cc1cccc(CN2CCN(Cc3cccc(-n4cccn4)c3)CC2CCO)n1 (stereo unspecified)	104	99	100	109	105	.	.	.	.	.	.
Cc1nc(Nc2ccc(F)cc2)nc(Nc2ccc(F)cc2)c1[N+](=O)[O-]	100	101	99	103	99	.	.	.	.	.	.
Oc1c(CN2CCN(c3ccccc3)CC2)cc(Br)c2cccnc12	101	224*	116	91	100	.	.	.	.	.	2.5
Cc1ccc(-c2ccc(C(=O)Nc3cccc(F)c3)o2)c2ccccc12	80	171*	93	80	99	104	115	99	100	99	.
